mcGAS RapidFire: inhibitors of Mus musculus cyclic GMP-AMP synthase, initial high-throughput assay, cell-free, RapidFire MS. actives 0.18% (n = 130,000). recombinant mouse cGAS, cGAMP by RapidFire MS. inhibition, % at 12.5 µM. Q8C6L5;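 active = inhibition of cGAS enzyme activity at or above 60%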;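 note: enzyme stimulated by 45 bp dsDNA with ATP and GTP substrates; cGAMP share of summed cGAMP plus half ATP and half GTP signals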
Target sequence (Q8C6L5 whole entry, looked up): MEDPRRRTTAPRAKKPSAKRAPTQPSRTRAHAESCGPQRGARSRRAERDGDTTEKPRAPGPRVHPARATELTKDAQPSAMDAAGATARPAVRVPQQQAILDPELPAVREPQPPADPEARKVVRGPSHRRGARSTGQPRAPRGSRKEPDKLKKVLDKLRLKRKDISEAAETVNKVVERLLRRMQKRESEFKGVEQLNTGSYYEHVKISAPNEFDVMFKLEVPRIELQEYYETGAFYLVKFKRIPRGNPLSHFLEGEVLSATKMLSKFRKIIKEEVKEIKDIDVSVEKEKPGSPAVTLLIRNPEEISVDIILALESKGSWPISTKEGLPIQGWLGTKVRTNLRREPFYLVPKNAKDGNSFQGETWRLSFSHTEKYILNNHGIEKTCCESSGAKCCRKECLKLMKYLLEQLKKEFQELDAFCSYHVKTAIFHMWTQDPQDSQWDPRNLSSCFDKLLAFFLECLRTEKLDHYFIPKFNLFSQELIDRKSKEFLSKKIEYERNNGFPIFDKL
* hit, by the source's call. This is one part of a sample in which hits are shown more often than they occur.

SMILES | mcGAS RapidFire
Cc1nn(CCC#N)c2c1P(=S)(N1CCCCC1)OC(c1ccc(F)cc1)=N2 (configuration not stated) | 9.5
CCc1c(C(=O)Nc2ccc(F)c(Cl)c2)cnn1C(C)(C)C | -8.6
O=C(NP(NC(=O)c1ccccc1)C12CC3CC(CC(C3)C1)C2)c1ccccc1 | -7.2
CC[C@@]1(O)C[C@H](O)c2c(cc3c(c2O)C(=O)c2c(O)ccc(O)c2C3=O)[C@H]1C(=O)OC | -9.5
CN(C)c1ccc(P(N(C)C)N(C)C)cc1 | 28.2
CC[C@@]1(O)C[C@H](O[C@H]2C[C@H](N(C)C)[C@H](O)[C@H](C)O2)c2c(cc3c(c2O)C(=O)c2c(O)ccc(O)c2C3=O)[C@H]1C(=O)OC | 97.2*
Cc1ccc(-n2c(C(C)NCc3ccco3)nc3ccccc3c2=O)c(C)c1 (configuration not stated) | -4.4
COc1ccc(C)cc1NC(=O)c1cccn(Cc2ccccc2)c1=O | -7.7
CN1CCN(Cc2csc3c2CCCC3)CC1 | -2.7
NC(=S)N/N=C\c1coc2ccccc2c1=O | 95.5*
N#Cc1ccc(Cl)cc1NC(=O)c1cccn(Cc2ccccc2Cl)c1=O | -5.6
Cc1nc(SCc2nc3ccccc3c(=O)n2-c2ccc(F)cc2)n[nH]1 | -5.8
CC[C@@]1(O)C[C@H](O[C@H]2C[C@H](N(C)C)[C@H](O)[C@H](C)O2)c2c(cc3c(c2O)C(=O)c2c(O)cccc2C3=O)[C@H]1C(=O)OC | 97.7*
CC(Cc1ccccn1)N(C)Cc1nc2ccccc2n1C (configuration not stated) | -19.9
CC(Cc1ccc(C(F)(F)F)cc1)NC(=O)NC1CCOCC1 (configuration not stated) | -1.3

Screening results (PubChem)
